# Bioassay records from PubChem.
# PLAP activator: activates human placental alkaline phosphatase. purified PLAP enzyme, luminescent substrate read-out; active compounds read high. activation fold at 20 µM. P05187. 96,000 tested, 1.2% active; in the data active means activation fold above about 2
# CYP2C9 activ: CYP2C9 (human) activation. P11712. recombinant CYP2C9, luciferin-H conversion, luminescence; active compounds read high; factor 1 = untreated enzyme, 0 = blocked. activation factor at 5 µM. 96,000 tested, 1.4% active;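 active means activation factor of 2 or more for CYP2C9 at a 5 µM dose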;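 further: 0 = sulfaphenazole-blocked wells and 1 = vehicle-only wells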
# Target sequence (P11712 whole entry, looked up): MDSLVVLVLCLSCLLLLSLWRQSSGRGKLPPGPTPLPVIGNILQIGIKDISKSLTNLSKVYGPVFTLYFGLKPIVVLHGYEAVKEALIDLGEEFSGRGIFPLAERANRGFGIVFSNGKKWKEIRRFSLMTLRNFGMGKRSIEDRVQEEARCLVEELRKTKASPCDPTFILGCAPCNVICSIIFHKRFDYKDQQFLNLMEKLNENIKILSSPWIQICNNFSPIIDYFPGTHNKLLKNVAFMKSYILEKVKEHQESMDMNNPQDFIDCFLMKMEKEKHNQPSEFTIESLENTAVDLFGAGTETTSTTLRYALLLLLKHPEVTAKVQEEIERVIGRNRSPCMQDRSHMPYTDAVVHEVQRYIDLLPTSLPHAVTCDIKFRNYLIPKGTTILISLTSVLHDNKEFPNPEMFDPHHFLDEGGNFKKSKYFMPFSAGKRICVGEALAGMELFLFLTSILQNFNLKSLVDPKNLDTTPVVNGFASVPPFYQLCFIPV
# CYP2C19 act: activators of human cytochrome P450 2C19. recombinant CYP2C19, luciferin-H EGE luminescence; active compounds read high; 0 = fully inhibited enzyme, 1 = untreated enzyme. P33261. activation factor at 5 µM. 96,000 tested, under 10 active. AID 1025;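 active means activation factor of at least 2 at 5 µM in the primary screen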;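 further: 0 = wells with 2.5 mM tranylcypromine and 1 = vehicle-only wells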
# CYP2C19 inh: inhibitors of human CYP2C19 | CYP2C19 Supersomes, luciferin-H EGE luminescence, 30 min | inhibition, % at 5 µM | 96,000 tested, 21% active | AID 778;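 active means CYP2C19 inhibition above a set limit at 5 µM in the primary screen, cut at about 50% in these data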;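 further: plate controls were negative control wells for no effect and 2.5 mM tranylcypromine positive control for full effect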
# CYP2C9 inhib: inhibitors of human CYP2C9; P11712; CYP2C9 Supersomes, luciferin-H conversion, luminescence; inhibition, % at 5 µM; 96,000 tested, 20% active;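 active means blocking of liver enzyme CYP2C9 beyond about 50% at 5 µM, limit read from the data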
# An asterisk follows results filed as active. Rows were chosen to be rich in hits. Some 31% of all compounds tested hit in one or more screens of this group.
SMILES,PLAP activator,CYP2C9 activ,CYP2C19 act,CYP2C19 inh,CYP2C9 inhib
CCC1CCCCN1CCCn1c(=S)[nH]c2ccccc2c1=O (stereo not given),1.4,0.9,0.9,5.9,10.1
O=C(NC1CC1)c1ccc(CS(=O)(=O)c2c(Cl)cccc2Cl)o1,1,1.4,1,2.4,-42.3
COc1cccc(C(=O)NCC(=O)n2nc(C)cc2C)c1,0.9,1.2,1.1,-6.4,-19.2
CCC(C)N(C(=O)CSc1nc(-c2ccccc2)cs1)C1CCS(=O)(=O)C1 (stereo not given),1.4,2.5*,0.9,12.4,-152.8
COc1ccc(CN(C(=O)CN2C(=O)COc3ccccc32)C2CCCC2)c(OC)c1,1.5,0.6,0.6,43.8,43.7
COC(=O)CNC(=O)COc1ccccc1,0.9,0.9,1,-4.6,9.5
CC(=O)C1=C(C)NC(SCC(=O)c2ccc(Cl)cc2)=C(C#N)C1CC(C)C (stereo not given),1.2,0,0,99.1*,95.2*
CCc1cccc(OCCCCNCCO)c1,0.9,1.1,1.1,-7.5,-12.2
CC(=O)c1cccc(NC(=O)NC(C)c2ccncc2)c1 (stereo not given),2.2*,0.1,0.2,85.0*,93.8*
CN(C)S(=O)(=O)c1ccc(-c2csnn2)s1,0.8,1.5,0.6,36.7,-45.1
CC1CCCC(C)N1C(=O)CSc1nnc(CSc2ncccn2)n1C (stereo not given),1,1.1,1,-0.3,-7.7
COc1cc(/C=C2\C(=O)ON=C2c2ccccc2)cc(OC)c1OC,1,1.2,0.9,11.6,-19.4
COc1ccc(OCCC(=O)OCC(=O)NCc2ccco2)cc1,1.2,1,0.9,5.9,4.2
O=C(Cc1nc2ccccc2s1)c1ccc(O)cc1O,1.1,1,0.7,29.9,3.3
CCOc1ccc(-c2nc(N)ncc2Oc2cccc(OC)c2)c(O)c1,0.9,1,1,0.7,-4.3
COc1cccc(C(=O)NCc2ccc(N3CCN(C(=O)OC(C)(C)C)CC3)cc2)c1,0.9,0.6,0.8,23.1,43.9
COc1ccc(-c2noc(CSc3nc(N)c(-c4ccccc4)c(=O)[nH]3)n2)cc1,1.3,0.3,0.2,76.2*,69.6*
Cc1cc(C(=O)Nc2ccc(S(=O)(=O)Nc3nccs3)cc2)c(C)o1,1.6,0.7,1.1,-11.5,26.3
CC(C)C1N=C(c2ccc3c(c2)OCO3)CC(c2ccccc2O)N1 (stereo not given),1,0.4,0.5,54.2*,61.2*
O=C(NCCc1ccc(Cl)cc1)C1CCN(S(=O)(=O)N2CCC3(CC2)OCCO3)CC1,1.1,0.7,0.2,76.7*,33.4
COc1cc(NC(=O)c2nccnc2C(=O)O)cc(OC)c1,0.9,1,0.9,5.9,-1.2
O=C(C1CC(c2cccc(Br)c2)=NO1)N1CCc2ccccc2C1 (stereo not given),1.1,1.5,0.7,28.2,-46.2
CCOC(=O)C(C)c1nn(C)c(=O)c2ccccc12 (stereo not given),1,0.8,0.3,67.0*,15.4
O=C(Cc1cccs1)Nc1ccc(Cl)cc1,0.9,0.4,0.1,94.4*,64.0*
COc1ccc(N2CCN(/C(=N\S(=O)(=O)c3ccccc3)Nc3nc(C)cc(C)n3)CC2)cc1,1.1,0.3,0.9,10.8,66.7*
SMILES,PLAP activator,CYP2C9 activ,CYP2C19 act,CYP2C19 inh,CYP2C9 inhib
CC(C)OC(=O)/C(=C\C=C\c1ccccc1)NC(=O)c1ccccc1,0.9,0.9,0.9,8.8,9.2
CCSc1nnc(NC(=O)C(Cc2ccccc2)n2cccc2)s1 (stereo not given),1,1.3,1.2,-17.6,-30.0
COc1ccccc1N1CCN(C(=O)CN(c2ccccc2OC)S(=O)(=O)c2ccccc2)CC1,1.5,0.1,0.3,74.9*,89.5*
CC1CCCN(c2nc3c(c(=O)[nH]c(=O)n3C)n2CCCc2ccccc2)C1 (stereo not given),1.5,0.4,0.8,21.4,61.8*
CC1CC(C)CN(C(=O)c2cc(-c3ccccn3)nc3ccccc23)C1 (stereo not given),1.1,0.7,0.7,25.1,27.2
O=C(NCCc1ccc(Cl)cc1)C1CCCN(S(=O)(=O)c2cnc[nH]2)C1 (stereo not given),1.3,0.1,0.1,92.1*,86.0*
CC(C)CN(C(=O)CSc1nnc2c(Cl)cc(C(F)(F)F)cn12)C1CCS(=O)(=O)C1 (stereo not given),1.2,1.2,0.9,5.3,-16.7
Cc1ccc(-n2[nH]c(C)c(/C=N/n3c(C)nc4ccccc4c3=O)c2=O)cc1,1.5,0.4,0.7,29.9,55.4*
CCOc1ccccc1NC(=O)N1CCC(c2nc3ccccc3[nH]2)CC1,1.3,1.5,0.4,63.4*,-47.4
COc1ccc(NC(=O)c2cccc(S(=O)(=O)N3CCOCC3)c2)cn1,0.9,0.7,0.9,11.6,29.6
c1ccc2c(COn3nnc4ccccc43)cccc2c1,0.5,0.3,0,96.4*,69.7*
CCOCCn1c(SCCc2ccccc2)nc2c1c(=O)[nH]c(=O)n2C,1.1,0.3,0.9,14.8,73.5*
COc1ccc(/C=C/C(=O)Nc2sc3c(c2C(=O)NCc2cccnc2)CCCC3)cc1,1.4,0,0.3,74.6*,97.2*
C/C(Cn1nnc([N+](=O)[O-])n1)=N\NC(=O)c1ccccc1Cl,1,1.1,0.9,8.9,-9.6
Cc1cccc(-n2ccnc2SCC(=O)Nc2nnc(C)s2)c1,1.1,1.4,1.1,-6.6,-37.9
Fc1ccc2[nH]c3c(N4CCN(c5ccccc5)CC4)ncnc3c2c1,0.8,0.9,1,-1.0,5.3
CC(=O)c1ccc(NC(=O)CSCCO)cc1,0.9,1,1,-2.5,-3.2
CC(C)(C)c1ccc(C(=O)c2c[nH]c(C(=O)NCc3cccnc3)c2)cc1,1.1,0.9,0.8,19.8,12.3
CC(OC(=O)c1cccs1)C(=O)NCc1ccccc1 (stereo not given),0.8,0.2,0,98.3*,76.7*
Cc1ccc2c(c1)N(CC(=O)N1CCc3ccccc3C1)C(=O)CO2,0.9,0.8,0.2,84.5*,24.9
CC(C)Cc1nnc(NS(=O)(=O)c2ccc(Cl)cc2)s1,1.1,0.3,0.9,9.0,70.5*
O=C(CSc1nnnn1-c1ccccc1)Nc1ccc(Cl)cc1,1.1,0.7,0.6,35.5,27.3
COCCN1C=C(C(=O)OC)C(c2cc(Br)c(OC)c(OC)c2)C(C(=O)OC)=C1,1.8,0.1,0.5,45.1,91.3*
CC(=O)c1cnc2nc(C(F)(F)F)nn2c1C,0.9,1.1,1,-1.0,-10.2
CCOC(=O)c1cccc(Nc2nc(-c3cccnc3)nc3ccccc23)c1,1.2,0.1,0.3,73.7*,88.0*
Cc1ccc(NC(=O)c2cc([N+](=O)[O-])ccc2NCc2cccnc2)cc1,0.9,0.1,0.2,83.3*,90.9*
